Our source for the inhibition values is PubChem BioAssay AID624330 (Southern Research Specialized Biocontainment Screening …, 2012).

Molecules are shown by their SMILES. Among all 340,000 compounds or so, about 2,100 (0.62%) were called active. Only a sample is shown. Results with a measured potency or affinity are listed apart. A number with no mark means an inactive call.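 Rule for the calls: active = first-screen hits whose inhibition reached a set limit at any dose in the follow-up dose series; inconclusive = inhibition above the set first-screen limit but never retested; inactive = the rest.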

For orientation: inhibition means the change of the read-out against control, counted positive when it falls.

Rac GTPase-activating protein 1 (Homo sapiens), sequence (Q9H0H5 whole entry, looked up): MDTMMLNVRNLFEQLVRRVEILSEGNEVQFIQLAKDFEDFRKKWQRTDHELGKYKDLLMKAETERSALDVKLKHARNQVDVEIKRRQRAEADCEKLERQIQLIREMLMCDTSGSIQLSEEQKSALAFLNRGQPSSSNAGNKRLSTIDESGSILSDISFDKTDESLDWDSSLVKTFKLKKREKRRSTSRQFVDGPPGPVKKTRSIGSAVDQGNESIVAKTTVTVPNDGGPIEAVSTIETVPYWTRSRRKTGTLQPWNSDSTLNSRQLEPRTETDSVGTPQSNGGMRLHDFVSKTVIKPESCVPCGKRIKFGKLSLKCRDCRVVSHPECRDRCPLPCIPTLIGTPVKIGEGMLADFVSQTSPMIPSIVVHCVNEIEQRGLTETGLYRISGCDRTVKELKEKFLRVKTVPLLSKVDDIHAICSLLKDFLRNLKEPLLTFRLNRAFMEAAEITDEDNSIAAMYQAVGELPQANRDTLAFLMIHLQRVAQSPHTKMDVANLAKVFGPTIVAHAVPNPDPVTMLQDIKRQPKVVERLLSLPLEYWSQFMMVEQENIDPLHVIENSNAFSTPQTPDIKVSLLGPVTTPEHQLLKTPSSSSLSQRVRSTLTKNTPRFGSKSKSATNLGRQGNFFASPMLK

The assay has as its target Rac GTPase-activating protein 1 (Homo sapiens) (UniProt Q9H0H5). Put plainly: blockers of MgcRacGAP-driven Rac1 GTP hydrolysis – biochemical, ADP Hunter fluorescence, primary and confirmatory, confirmation (AID 624330).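 Note: fluorescence reports GDP produced by GAP-driven GTP hydrolysis.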 Conditions: MgcRacGAP-stimulated Rac1 GTP hydrolysis, at 30 µM, hits give high values, GST-tagged Rac1 F28L mutant substrate.
`COc1ccccc1NC(=O)C(C)n1cnc2c(oc3nc4c(cc32)CCCC4)c1=O` (stereo not given): the inhibition is -4.17%.
The same measure for `COc1ccc(/C=C2/CCCC(C(=O)C(F)(F)F)=C2O)cc1OC`: 6.67%.
The same measure for `CCOC(=O)C(=O)Nc1cc([N+](=O)[O-])ccc1C`: 0.69%; for `COc1cc(C(=O)NCCCc2ccccc2)cc(OC)c1OC`: 5.75%.
For the molecule `Cc1ccc(-c2n[nH]c(=S)n2C)cc1`, the inhibition is 14.7%.
With `Cc1ccc(-c2cn3c(=S)[nH]nc3s2)cc1`, the inhibition is 22.2%.
Take `Cc1cc(CSc2ccccc2C(=O)O)on1`: the inhibition was -2.15%.
Next, `C/C(=N/NC(=O)c1ccc(-c2ccccc2)cc1)c1cc(O)cc(O)c1`: 14.9%.
The same measure for `CC(=O)Nc1cc(S(=O)(=O)Nc2ccc(C)cc2)c(C)cc1C`: 11.6%.
With `Cc1cc(C(=O)CCC(=O)N(C)CC(=O)Nc2c(Cl)cccc2Cl)c(C)s1`, the inhibition is 1.85%.
Take `C/C(=N\NS(=O)(=O)c1ccc(Cl)c([N+](=O)[O-])c1)c1cc2ccccc2o1`: the inhibition was 10.9%.
The same measure for `CC(=O)c1ccc2c(c1)C1C=CCC1C(c1ccncc1)N2` (stereo not given): 13%; for `O=C(O)c1ccc2c(c1)C1C=CCC1C(c1ccncc1)N2` (stereo not given): 9.53%; for `CCOC(=O)c1ccc2c(c1)C1C=CCC1C(C(=O)OCC)N2` (stereo not given): 12.1%.
The same measure for `CCOC(=O)C1Nc2ccc(C)cc2C2C=CCC12` (stereo not given): 10.5%.
Next, `O=C(C[C@H]1C(=O)N(CCc2ccccc2)C[C@@H]1Cc1ccccc1)Nc1ccc(Br)cc1`: 12.8%; `CN(C)c1ccc(O)c2c1CC1CC3C(N(C)C)C(=O)C(C(N)=O)=C(O)[C@@]3(O)C(=O)C1=C2O` (stereo not given in full): 9.88%.
As to `CN(C)c1ccc(O)c2c1CC1CC3[C@@H](N(C)C)C(=O)C(C(N)=O)C(=O)[C@]3(O)C(=O)C1C2=O` (stereo not given in full), the inhibition is 15.3%.
Next, `C[C@H]1c2cccc(O)c2C(O)=C2C(=O)[C@]3(O)C(O)=C(C(N)=O)C(=O)[C@@H](N(C)C)C3[C@@H](O)C21` (stereo not given in full): 2.79%.
The same measure for `C[C@H]1c2cccc(O)c2C(O)=C2C(=O)C3(O)C(O)=C(C(N)=O)C(=O)[C@@H](N(C)C)[C@@H]3[C@@H](O)[C@@H]21` (stereo not given in full): 1.02%; for `C[C@H]1c2cccc(O)c2C(O)=C2C(=O)[C@]3(O)C(O)=C(C(N)=O)C(=O)[C@@H](N(C)C)[C@@H]3[C@@H](O)[C@@H]21`: 8.18%.
The same measure for `C=C1c2cccc(O)c2C(=O)C2C(=O)[C@]3(O)C(=O)C(C(N)=O)C(=O)[C@@H](N(C)C)[C@@H]3[C@@H](O)[C@H]12` (stereo not given in full): 73.9%.
Regarding `CC(=O)Nc1ccc(-c2csc(NCCc3ccccc3)n2)cc1`, the inhibition is 9.25%.
The same measure for `O=C1CN(C(=O)COC(=O)Cc2ccccc2F)c2ccccc2N1`: 3.02%.
Next, `Nc1cc(S(=O)(=O)Nc2ccccc2Cl)ccc1N1CCCC1`: 11.5%.
The same measure for `O=C(O)CSc1nnc(CNc2cccc(C(F)(F)F)c2)n1Cc1ccco1`: 10.8%; for `COC(=O)CCC(=O)NNC(=O)CCC(=O)Nc1cccc(Cl)c1C`: 8.78%; for `COc1ccc(OC)c(-c2csc(NC(=O)CSc3ccc(Br)cc3)n2)c1`: 5.11%.
Turning to `CCn1c(=O)n(CC)c2cc(N3CCCC3)c(NC(=O)c3ccc(F)cc3)cc21`, the inhibition is 17%.
Next, `CCn1c(=O)n(CC)c2cc(N3CCCC3)c(NC(=O)c3cccc(OC)c3)cc21`: 8.3%.
The same measure for `CCn1c(=O)n(CC)c2cc(N3CCCC3)c(NC(=O)c3cccc(C)c3)cc21`: 11.6%.
For `COc1cccc(C(=O)Nc2cc3c(cc2N2CCOCC2)n(C)c(=O)n3C)c1`, the inhibition is -34.3%.
The same measure for `O=C(NCC(c1ccco1)N1CCCCC1)c1cccnc1` (stereo not given): 0.38%.
The same measure for `C/C(N)=C(/C#N)C(=O)CSc1nc2ccccc2n1CC(C)C`: 8.8%; for `NC(=S)N=Nc1c(O)n(CC(=O)Nc2ccccc2)c2ccccc12`: -6.62%; for `COc1ccc(C(=O)Nc2c(N)nc(SCC(=O)N3CCC(C)CC3)[nH]c2=O)cc1`: 6.29%.
The same measure for `N#Cc1ccsc1NC(=O)C1=COCCO1`: 10.4%; for `CN(C)c1ccc(C(=O)NCC2CCCO2)cc1` (stereo not given): -9.43%.
On to `CN(C)c1ccc(CNCC2CCCO2)cc1` (stereo not given), for which the inhibition was -6.93%.
The same measure for `CN(CC(=O)Nc1cccc(S(=O)(=O)N2CCOCC2)c1)CC(=O)Nc1ccc(Cl)c(C(F)(F)F)c1`: 6.95%; for `C/C(=N\O)C(C)(C)Nc1ccc(Cl)cc1`: 11.3%.
With `CC(C)C(CO)NC(=O)CC(=O)NC(CO)C(C)C` (stereo not given), the inhibition is 5.27%.
The same measure for `CN(C)c1ccc(C=NN2CCCCCC2)cc1`: -2.87%; for `CC1CCCC(C)N1/N=C/c1ccc(N(C)C)cc1` (stereo not given): 9.58%.
Regarding `Cc1ccc(C(=O)N2CCN(c3ccc(N4CCOCC4)nn3)CC2)cc1C`, the inhibition was 5.24%.
The same measure for `CCOC(=O)c1c(NC(N)=O)sc(C)c1C`: 1.42%; for `CCOC(=O)Nc1sc(C)c(C)c1C(=O)OCC`: -8.16%.
The same measure for `O=c1[nH]c2ccccc2n2c(C(F)(F)F)nnc12`: 5.97%.
Next, `O=c1[nH]c2ccccc2n2c(-c3ccncc3)nnc12`: 6.75%; `O=C(Nc1ccc(Cl)cc1)c1ccc2nsnc2c1`: -0.42%; `COC(=O)c1ccc(NC(=O)c2ccc3nsnc3c2)cc1`: 2.71%.
In the case of `CC(=O)c1ccc(NC(=O)c2ccc3nc(C)sc3c2)cc1`, the inhibition was 5.73%.
In the case of `COC(=O)c1ccc(NC(=O)c2ccc3nc(C)sc3c2)cc1`, the inhibition is -0.39%.
Next, `O=C(/C=C/c1ccc(Cl)c(Cl)c1)NCCCn1ccnc1`: 7.08%; `CN1c2ccc(Cl)cc2C(=O)NC1c1ccc([N+](=O)[O-])s1` (stereo not given): 11.4%.
The same measure for `Cc1cccn2c(=O)c(C=NCc3ccccc3)c(NCCO)nc12`: 7.69%; for `C#CCOCCOCCOCCNc1nc(N2CCN(C(=O)C(Cc3cc4ccccc4[nH]3)n3cc(C(N)C(C)CC)nn3)CC2)nc(N2CCN(C(=O)C(Cc3cc4ccccc4[nH]3)n3cc(C(N)C(C)CC)nn3)CC2)n1` (stereo not given): 4.22%.
Regarding `C#CCOCCOCCOCCNc1nc(N2CCOCC2)nc(N2CCN(C(=O)[C@H](Cc3cc4ccccc4[nH]3)n3cc([C@@H](N)C(C)CC)nn3)CC2)n1` (stereo not given in full), the inhibition is 13.4%.
Next, `C#CCOCCOCCOCCNc1nc(N2CCN(C(=O)[C@H](CCCCN)n3cc([C@@H](N)CO)nn3)CC2)nc(N2CCN(C(=O)[C@H](CCCCN)n3cc([C@@H](N)CC(C)C)nn3)CC2)n1`: 19.8%; `C#CCOCCOCCOCCNc1nc(N2CCN(C(=O)[C@H]([C@@H](C)CC)n3cc([C@@H](N)CC(C)C)nn3)CC2)nc(N2CCN(C(=O)[C@H](CCCCN)n3cc([C@@H](N)C(C)CC)nn3)CC2)n1` (stereo not given in full): 19.8%; `C#CCOCCOCCOCCNc1nc(N2CCN(C(=O)[C@H](CCCCN)n3cc(C(N)CC(C)C)nn3)CC2)nc(N2CCN(C(=O)[C@H](CCC(=O)O)n3cc(C(N)[C@H](C)CC)nn3)CC2)n1` (stereo not given in full): 13.4%.
The same measure for `C#CCOCCOCCOCCNc1nc(N2CCOCC2)nc(N2CCN(C(=O)[C@H](CCCCN)n3cc([C@@H](N)CC(C)C)nn3)CC2)n1`: 11.6%; for `CC(OC(=O)c1cc(=O)[nH]c2ccccc12)C(=O)N1C(C)CCCC1C` (stereo not given): 3.29%; for `COc1ccccc1Nc1nnc(SCc2cc(=O)n3cc(C)ccc3n2)s1`: 10.9%.
The same measure for `Cc1cc(C)n2nc(SCc3nc4ccccc4[nH]3)nc2n1`: 3.82%.
Turning to `C/C=C\C=C/C(=O)Nc1cccc(C2=NOC3(C2)C[C@@H](C(N)=O)N(C(=O)COc2ccc(Cl)cc2)C3)c1` (stereo not given in full), the inhibition is 7.01%.
The same measure for `O=C(c1sc2ccccc2c1Cl)N1CCN(c2ncccn2)CC1`: 5.52%.
Next, `Cc1nc(Nc2nc(CSc3ccc(Cl)cc3)cc(=O)[nH]2)nc2ccccc12`: 4.96%.
In the case of `O=C(COC(=O)C1CC(=O)N(c2ccccc2)C1)c1ccccc1` (stereo not given), the inhibition was 4.11%.
The same measure for `O=C(CCCN1C(=O)/C(=C/c2ccccc2Cl)SC1=S)NCCCN1CCOCC1`: 12.8%; for `O=C1C(=Cc2ccccc2O)SC(=S)N1CCCN1CCOCC1`: 14.5%.
Next, `CCN(CC)C(=S)Nc1ccc2nc3n(c(=O)c2c1)CCCCC3`: 3.47%; `O=C(O)c1ccccc1C(=O)Nc1ccccn1`: 3.57%; `O=C(Nc1ccccn1)c1cc2ccccc2cc1O`: 6.04%.
In the case of `OCCSc1c(F)c(SCCO)c(SCCO)c(F)c1SCCO`, the inhibition was -1.8%.
Next, `Cn1c(=O)[nH]c(=O)c2c1nc(NCCc1ccccc1)n2CC(O)COc1ccccc1` (stereo not given): 4.54%; `CCOC(=O)C1(CCOC)CCN(C/C=C/c2ccccc2OC)CC1`: 5.1%.
The same measure for `O=C(CNC(=O)c1ccncc1)N/N=C/c1cc(Br)ccc1O`: 3.51%; for `O=C(N/N=C/c1ccc(O)cc1O)c1ccncc1`: 31.7%.
Regarding `O=C(CNC(=O)c1ccco1)N/N=C/c1ccccc1[N+](=O)[O-]`, the inhibition is 16.6%.
The same measure for `COc1cccc(/C=N/NC(=O)CNC(=O)c2cccnc2)c1O`: 5.08%; for `COc1ccc(Br)cc1/C=N/NC(=O)CNC(=O)c1cccnc1`: -12.5%; for `COc1cccc(/C=N/NC(=O)CNC(=O)c2cccs2)c1O`: 9.63%.
The same measure for `O=C(CNC(=O)c1cccs1)N/N=C/c1ccccc1[N+](=O)[O-]`: 3.27%; for `O=C(CNC(=O)c1ccco1)N/N=C/c1cc(Br)ccc1O`: 5.36%.
